Reference: PubChem BioAssay AID1159580 (chemical genetic matrix, 2015)
About 2,000 (36%) of roughly 5,500 compounds were called active. Not shown: some 18% with an inconclusive outcome. Cut-off read from the data, not from the text of the source: active = normalized growth mostly below about 0.91 (no sharp cut-off); inconclusive = no clear call, values can overlap the other calls; inactive = mostly above about 0.92. The list shows a part of the results.

Experiment: chemical genetic growth profiling, strain panel (AID 1159580);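 note: tested at 20 µM; growth read once vehicle control cultures reached saturation at 30 °C; 1 = growth at the plate median or of vehicle wells; lower values mean less growth of the strain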
Settings: S. cerevisiae deletion strains, growth OD

Measured: normalized growth

O=P1(NCCCl)OCCCN1CCCl (stereo not given)
inactive: locus YAL021C, strain ccr4, hits give low values 0.964 | locus YAL026C, strain drs2, hits give low values 0.991 | locus YAL030W, strain snc1, hits give low values 0.992 | locus YBL061C, strain skt5, hits give low values 0.993 | locus YBR009C, strain hhf1, hits give low values 1.01 | locus YBR023C, strain chs3, hits give low values 0.987 | locus YBR171W, strain sec66, hits give low values 0.98 | locus YBR231C, strain swc5, hits give low values 1 | locus YBR279W, strain paf1, hits give low values 0.997 | locus YCL011C, strain gbp2, hits give low values 0.975 | locus YCL016C, strain dcc1, hits give low values 0.992 | locus YCL061C, strain MRC1, hits give low values 0.987 | locus YCL069W, strain vba3, hits give low values 0.989 | locus YCR088W, strain abp1, hits give low values 0.971 | locus YDL005C, strain med2, hits give low values 0.995 | locus YDL040C, strain nat1, hits give low values 0.987 | locus YDR001C, strain nth1, hits give low values 0.985 | locus YDR069C, strain doa4, hits give low values 0.995 | locus YDR137W, strain rgp1, hits give low values 0.988 | locus YDR159W, strain sac3, hits give low values 0.982 | locus YDR195W, strain ref2 0.985 | locus YDR297W, strain sur2, hits give low values 0.99 | locus YDR334W, strain swr1, hits give low values 0.969 | locus YDR335W, strain msn5, hits give low values 0.976 | locus YDR392W, strain spt3, hits give low values 1.01 | locus YEL003W, strain gim4, hits give low values 0.983 | locus YEL037C, strain rad23, hits give low values 0.95 | locus YEL061C, strain CIN8 (second series), hits give low values 0.977 | locus YER015W, strain faa2, hits give low values 0.99 | locus YER016W, strain bim1, hits give low values 0.986 | locus YER111C, strain swi4, hits give low values 1 | locus YER155C, strain BEM2 (second series), hits give low values 1.01 | locus YFR010W, strain ubp6, hits give low values 0.96 | locus YGL167C, strain pmr1, hits give low values 0.992 | locus YGL173C, strain kem1, hits give low values 0.984 | locus YGL227W, strain vid30, hits give low values 0.993 | locus YGL240W, strain doc1, hits give low values 1.02 | locus YGL253W, strain hxk2, hits give low values 0.986 | locus YHR013C, strain ard1, hits give low values 0.996 | locus YHR027C, strain rpn1, hits give low values 0.981 | locus YHR030C, strain SLT2, hits give low values 0.967 | locus YHR079C, strain IRE1, hits give low values 0.971 | locus YHR142W, strain chs7, hits give low values 0.943 | locus YJL092W, strain hpr5, hits give low values 0.975 | locus YJL095W, strain BCK1 (second series), hits give low values 0.995 | locus YJL095W, strain BCK1, hits give low values 0.989 | locus YJL115W, strain asf1, hits give low values 0.971 | locus YJL129C, strain trk1, hits give low values 0.97 | locus YJL154C, strain vps35, hits give low values 0.992 | locus YJL164C, strain tpk1, hits give low values 0.979 | locus YJL166W, strain qcr8, hits give low values 0.998 | locus YJL187C, strain SWE1, hits give low values 0.99 | locus YJR066W, strain TOR1, hits give low values 0.921 | locus YKL160W, strain elf1, hits give low values 0.986 | locus YKR026C, strain gcn3, hits give low values 0.971 | locus YKR091W, strain srl3, hits give low values 0.99 | locus YLL001W, strain dnm1, hits give low values 0.968 | locus YLL026W, hits give low values 1 | locus YLL041C, strain sdh2, hits give low values 0.987 | locus YLR027C, strain aat2, hits give low values 0.988 | locus YLR113W, strain HOG1, hits give low values 1 | locus YLR221C, strain rsa3, hits give low values 0.981 | locus YLR258W, strain gsy2, hits give low values 0.996 | locus YLR262C, strain YPT6 (second series), hits give low values 1.01 | locus YLR320W, strain mms22, hits give low values 1.01 | locus YLR342W, strain FKS1, hits give low values 0.99 | locus YLR357W, strain rsc2, hits give low values 0.991 | locus YLR370C, strain arc18, hits give low values 0.986 | locus YLR384C, strain iki3, hits give low values 0.981 | locus YML120C, strain ndi1, hits give low values 0.968 | locus YMR058W, strain fet3, hits give low values 0.982 | locus YMR125W, strain sto1, hits give low values 0.992 | locus YMR129W, hits give low values 0.983 | locus YMR205C, strain PFK2, hits give low values 1.01 | locus YMR231W, strain pep5, hits give low values 0.992 | locus YNL071W, strain lat1, hits give low values 0.996 | locus YNL183C, strain NPR1, hits give low values 0.93 | locus YNL209W, strain ssb2, hits give low values 0.991 | locus YNL248C, strain rpa49, hits give low values 0.946 | locus YNL322C, strain KRE1 (second series), hits give low values 0.986 | locus YNR049C, strain mso1, hits give low values 0.985 | locus YOR001W, strain rrp6, hits give low values 0.973 | locus YOR070C, strain gyp1, hits give low values 0.993 | locus YOR080W, strain dia2, hits give low values 0.987 | locus YOR083W, strain WHI5, hits give low values 0.981 | locus YOR106W, strain vam3, hits give low values 0.982 | locus YOR231W, strain MKK1, hits give low values 0.968 | locus YOR265W, strain rbl2, hits give low values 0.99 | locus YOR270C, strain vph1, hits give low values 0.922 | locus YOR290C, strain snf2, hits give low values 0.994 | locus YPL051W, strain arl3, hits give low values 0.999 | locus YPL078C, strain atp4, hits give low values 0.978 | locus YPL106C, strain sse1, hits give low values 0.997 | locus YPL240C, strain hsp82, hits give low values 0.986 | locus YPL256C, strain CLN2, hits give low values 0.95
